The target of experiment [1] is T1, Methionyl-tRNA synthetase, putative (Leishmania donovani (strain BPK282A1)) (UniProt E9BF75).
T1 sequence (whole entry): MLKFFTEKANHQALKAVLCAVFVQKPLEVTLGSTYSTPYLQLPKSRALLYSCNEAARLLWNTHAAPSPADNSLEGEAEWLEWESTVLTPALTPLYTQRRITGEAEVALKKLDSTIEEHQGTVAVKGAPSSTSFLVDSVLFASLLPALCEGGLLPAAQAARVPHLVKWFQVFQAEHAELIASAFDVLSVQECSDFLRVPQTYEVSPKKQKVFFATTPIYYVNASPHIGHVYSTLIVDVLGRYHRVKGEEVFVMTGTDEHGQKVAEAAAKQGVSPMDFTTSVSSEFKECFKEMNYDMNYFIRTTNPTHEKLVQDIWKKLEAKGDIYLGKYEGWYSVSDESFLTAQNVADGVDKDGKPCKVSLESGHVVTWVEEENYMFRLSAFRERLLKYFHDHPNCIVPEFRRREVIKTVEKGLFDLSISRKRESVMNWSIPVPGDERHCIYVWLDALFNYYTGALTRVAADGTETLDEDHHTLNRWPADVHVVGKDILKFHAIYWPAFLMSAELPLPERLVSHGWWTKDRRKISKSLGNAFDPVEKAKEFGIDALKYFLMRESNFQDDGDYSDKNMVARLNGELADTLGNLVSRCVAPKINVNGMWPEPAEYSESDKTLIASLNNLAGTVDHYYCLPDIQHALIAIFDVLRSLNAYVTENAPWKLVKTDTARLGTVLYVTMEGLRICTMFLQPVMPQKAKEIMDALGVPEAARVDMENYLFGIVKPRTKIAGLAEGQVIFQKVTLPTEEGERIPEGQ
Put plainly: Leishmania donovani Methionine tRNA synthetase (LdMetRS):v7. Dose response assay. Format: functional. Also on record: conc 80 nM, time 150 minutes.

Experiment [2] has as its target Protein translocase subunit SecA (Escherichia coli (strain K12)) (UniProt P10408). Put plainly: Assay to Identify E. coli SecA ATPase Inhibitors. Format: functional. Also on record: scale not given: direction of the effect not stated beside the values. Particulars: 30 µM.
Experiment [3] addresses T2, Ubiquitin-activating enzyme e1, putative (Leishmania donovani (strain BPK282A1)) (UniProt E9BSI1).
T2 sequence (whole entry): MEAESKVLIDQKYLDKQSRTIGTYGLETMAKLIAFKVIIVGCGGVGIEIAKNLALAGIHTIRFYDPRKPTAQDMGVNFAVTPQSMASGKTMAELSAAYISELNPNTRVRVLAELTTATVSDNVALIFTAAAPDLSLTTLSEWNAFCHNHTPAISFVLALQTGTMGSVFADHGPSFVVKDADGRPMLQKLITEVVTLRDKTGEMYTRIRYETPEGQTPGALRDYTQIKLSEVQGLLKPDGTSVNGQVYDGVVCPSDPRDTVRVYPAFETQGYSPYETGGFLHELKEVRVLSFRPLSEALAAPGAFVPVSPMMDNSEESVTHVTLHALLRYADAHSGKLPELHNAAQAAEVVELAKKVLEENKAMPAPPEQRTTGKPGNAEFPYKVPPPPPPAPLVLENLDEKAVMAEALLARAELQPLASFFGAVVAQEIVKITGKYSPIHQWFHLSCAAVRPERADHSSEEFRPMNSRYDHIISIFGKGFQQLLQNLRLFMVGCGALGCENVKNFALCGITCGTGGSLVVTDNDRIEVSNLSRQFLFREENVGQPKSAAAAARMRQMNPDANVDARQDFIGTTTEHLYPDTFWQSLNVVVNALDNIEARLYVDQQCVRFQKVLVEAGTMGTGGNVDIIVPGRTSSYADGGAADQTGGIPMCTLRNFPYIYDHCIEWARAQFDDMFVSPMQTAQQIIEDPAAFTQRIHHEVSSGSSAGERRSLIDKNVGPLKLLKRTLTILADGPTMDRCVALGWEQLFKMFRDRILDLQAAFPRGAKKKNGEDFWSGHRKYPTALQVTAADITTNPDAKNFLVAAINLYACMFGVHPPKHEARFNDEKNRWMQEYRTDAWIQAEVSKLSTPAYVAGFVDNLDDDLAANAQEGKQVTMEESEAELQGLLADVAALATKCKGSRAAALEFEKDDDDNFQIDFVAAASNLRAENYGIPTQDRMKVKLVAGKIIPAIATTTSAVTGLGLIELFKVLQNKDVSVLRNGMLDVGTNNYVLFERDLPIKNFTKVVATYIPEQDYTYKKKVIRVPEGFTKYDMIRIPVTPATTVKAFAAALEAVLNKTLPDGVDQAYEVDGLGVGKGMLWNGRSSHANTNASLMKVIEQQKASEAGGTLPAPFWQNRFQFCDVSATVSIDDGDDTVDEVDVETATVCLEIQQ
In words: Leishmania donovani Ubiquitin Activating Enzyme (LdE1). It is filed as functional. Also on record: scale not given: direction of the effect not stated beside the values. Particulars: 30 µM.

The target of experiment [4] is AMP-activated protein kinase, AMPK (Homo sapiens) (UniProt P54646+O43741+P54619+Q9UGJ0+Q9Y478+Q13131+Q9UGI9). In words: AMP-dependent Kinase enzyme assay. An in vitro enzyme assay that detects ADP turnover that is directly proportional to AMPK activity. This uses naive AMPK that is activated during the assay with MK-8722. It is filed as functional. The arrangement: scale not given: direction of the effect not stated beside the values. Particulars: 30 µM.

Experiment [5] concerns the target Sialic acid-binding Ig-like lectin 9 (Homo sapiens) (UniProt Q9Y336). In words: Hs-Siglec9 ALPHAscreen SOP 20170721. Particulars: 10 µM. Also on record: scale not given: direction of the effect not stated beside the values. A general note: Alpha assays give light when donor and acceptor beads are brought close together.
For a further experiment, the system named is Trypanosoma cruzi. Put plainly: Trypanosoma cruzi phosphomannomutase and mannose-1-phosphate guanylyltransferase assay. The arrangement: scale not given: direction of the effect not stated beside the values. Format: functional. The conditions noted are these: 10 µM.
In experiment [6] the target is T3, Arginase-2, mitochondrial (Homo sapiens) (UniProt P78540).
T3 sequence (whole entry): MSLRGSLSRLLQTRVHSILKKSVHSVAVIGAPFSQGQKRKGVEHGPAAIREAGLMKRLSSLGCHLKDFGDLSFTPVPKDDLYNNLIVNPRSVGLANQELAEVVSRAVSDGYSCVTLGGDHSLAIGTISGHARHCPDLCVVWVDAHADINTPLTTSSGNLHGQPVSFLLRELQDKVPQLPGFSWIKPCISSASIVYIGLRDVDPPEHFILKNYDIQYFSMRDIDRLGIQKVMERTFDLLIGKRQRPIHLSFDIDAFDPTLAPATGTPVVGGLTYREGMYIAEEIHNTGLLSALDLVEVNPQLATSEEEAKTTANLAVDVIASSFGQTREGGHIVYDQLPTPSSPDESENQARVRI
In words: in vitro enzyme assay to detect the production of urea directly proportional to the activity of Arginase II. Format: functional. Also on record: scale not given: in the data most compounds retested in dose-response had high values. Particulars: 33.3 µM.

Experiment [7] deals with T4, Proteasome subunit beta (Trypanosoma cruzi) (UniProt O96673).
T4 sequence (whole entry): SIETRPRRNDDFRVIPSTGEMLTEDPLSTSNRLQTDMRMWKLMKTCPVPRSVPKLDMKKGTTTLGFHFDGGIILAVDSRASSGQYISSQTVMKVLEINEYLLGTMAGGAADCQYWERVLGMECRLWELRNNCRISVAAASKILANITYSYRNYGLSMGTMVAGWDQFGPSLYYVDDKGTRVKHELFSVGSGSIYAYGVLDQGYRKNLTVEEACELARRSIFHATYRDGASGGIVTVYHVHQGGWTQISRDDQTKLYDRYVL
In words: Trypanosoma cruzi proteasome chymotrypsin-like activity (TcProtChymo) assay. It is filed as functional. Particulars: 9.37 µM. Also on record: scale not given: in the data most compounds retested in dose-response had high values.

The species entered for another experiment is Homo sapiens. In words: To identify inhibition of the IFN signalling (Jak-Stat) pathway via expression of an eGFP reporter gene under the control of an IFN-stimulated response element (ISRE) containing MxA promoter. Also on record: scale not given: direction of the effect not stated beside the values. Particulars: 30 µM. It is filed as functional. Background: Reporter assays use an easily measured gene product as a stand-in for the process of interest.

Experiment [8] addresses T5, Tyrosyl-tRNA synthetase, putative (Trypanosoma cruzi (strain CL Brener)) (UniProt Q4DSP6).
T5 sequence (whole entry): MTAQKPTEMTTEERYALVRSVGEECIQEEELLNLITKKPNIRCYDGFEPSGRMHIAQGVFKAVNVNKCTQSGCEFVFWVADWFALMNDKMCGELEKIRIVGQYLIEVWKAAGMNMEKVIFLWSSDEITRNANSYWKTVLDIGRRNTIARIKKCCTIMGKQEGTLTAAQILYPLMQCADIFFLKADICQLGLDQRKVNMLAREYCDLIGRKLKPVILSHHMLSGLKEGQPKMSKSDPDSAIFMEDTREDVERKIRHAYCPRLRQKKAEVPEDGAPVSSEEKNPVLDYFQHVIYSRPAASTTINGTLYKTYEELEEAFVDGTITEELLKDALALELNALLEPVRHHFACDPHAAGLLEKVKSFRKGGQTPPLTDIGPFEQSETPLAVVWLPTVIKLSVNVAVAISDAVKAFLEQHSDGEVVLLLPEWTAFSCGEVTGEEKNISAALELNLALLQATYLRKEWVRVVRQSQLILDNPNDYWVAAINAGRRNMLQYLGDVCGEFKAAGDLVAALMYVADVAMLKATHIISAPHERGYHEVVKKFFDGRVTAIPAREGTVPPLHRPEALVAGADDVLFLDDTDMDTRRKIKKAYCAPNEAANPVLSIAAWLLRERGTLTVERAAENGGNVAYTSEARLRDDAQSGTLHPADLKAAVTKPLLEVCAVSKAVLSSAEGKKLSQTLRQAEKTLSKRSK
Put plainly: Trypanosoma cruzi tyrosyl tRNA synthetase (TcYRS) _High Tyrosine SOP. Format: functional. The arrangement: scale not given: in the data most compounds retested in dose-response had high values. Particulars: 30 µM.

In experiment [9] the target is T5, Tyrosyl-tRNA synthetase, putative (Trypanosoma cruzi (strain CL Brener)). Put plainly: Trypanosoma cruzi tyrosyl tRNA synthetase (TcYRS) SOP. The arrangement: scale not given: direction of the effect not stated beside the values. The conditions noted are these: 30 µM. Format: functional.
The target of experiment [10] is Chromo domain-containing protein 1 (Saccharomyces cerevisiae (strain ATCC 204508 / S288c) (Baker's yeast)) (UniProt P32657). In words: ScCHD-1 Enzyme Inhibition Assay. It is filed as functional. The arrangement: scale not given: in the data most compounds retested in dose-response had high values. Particulars: 30 µM.

Structures are written as SMILES. For some of these results: Entries with a potency or affinity are not part of this list.

Sequence of Chromo domain-containing protein 1 (Saccharomyces cerevisiae (strain ATCC 204508 / S288c) (Baker's yeast)) (P32657 whole entry, the tested form may be a part): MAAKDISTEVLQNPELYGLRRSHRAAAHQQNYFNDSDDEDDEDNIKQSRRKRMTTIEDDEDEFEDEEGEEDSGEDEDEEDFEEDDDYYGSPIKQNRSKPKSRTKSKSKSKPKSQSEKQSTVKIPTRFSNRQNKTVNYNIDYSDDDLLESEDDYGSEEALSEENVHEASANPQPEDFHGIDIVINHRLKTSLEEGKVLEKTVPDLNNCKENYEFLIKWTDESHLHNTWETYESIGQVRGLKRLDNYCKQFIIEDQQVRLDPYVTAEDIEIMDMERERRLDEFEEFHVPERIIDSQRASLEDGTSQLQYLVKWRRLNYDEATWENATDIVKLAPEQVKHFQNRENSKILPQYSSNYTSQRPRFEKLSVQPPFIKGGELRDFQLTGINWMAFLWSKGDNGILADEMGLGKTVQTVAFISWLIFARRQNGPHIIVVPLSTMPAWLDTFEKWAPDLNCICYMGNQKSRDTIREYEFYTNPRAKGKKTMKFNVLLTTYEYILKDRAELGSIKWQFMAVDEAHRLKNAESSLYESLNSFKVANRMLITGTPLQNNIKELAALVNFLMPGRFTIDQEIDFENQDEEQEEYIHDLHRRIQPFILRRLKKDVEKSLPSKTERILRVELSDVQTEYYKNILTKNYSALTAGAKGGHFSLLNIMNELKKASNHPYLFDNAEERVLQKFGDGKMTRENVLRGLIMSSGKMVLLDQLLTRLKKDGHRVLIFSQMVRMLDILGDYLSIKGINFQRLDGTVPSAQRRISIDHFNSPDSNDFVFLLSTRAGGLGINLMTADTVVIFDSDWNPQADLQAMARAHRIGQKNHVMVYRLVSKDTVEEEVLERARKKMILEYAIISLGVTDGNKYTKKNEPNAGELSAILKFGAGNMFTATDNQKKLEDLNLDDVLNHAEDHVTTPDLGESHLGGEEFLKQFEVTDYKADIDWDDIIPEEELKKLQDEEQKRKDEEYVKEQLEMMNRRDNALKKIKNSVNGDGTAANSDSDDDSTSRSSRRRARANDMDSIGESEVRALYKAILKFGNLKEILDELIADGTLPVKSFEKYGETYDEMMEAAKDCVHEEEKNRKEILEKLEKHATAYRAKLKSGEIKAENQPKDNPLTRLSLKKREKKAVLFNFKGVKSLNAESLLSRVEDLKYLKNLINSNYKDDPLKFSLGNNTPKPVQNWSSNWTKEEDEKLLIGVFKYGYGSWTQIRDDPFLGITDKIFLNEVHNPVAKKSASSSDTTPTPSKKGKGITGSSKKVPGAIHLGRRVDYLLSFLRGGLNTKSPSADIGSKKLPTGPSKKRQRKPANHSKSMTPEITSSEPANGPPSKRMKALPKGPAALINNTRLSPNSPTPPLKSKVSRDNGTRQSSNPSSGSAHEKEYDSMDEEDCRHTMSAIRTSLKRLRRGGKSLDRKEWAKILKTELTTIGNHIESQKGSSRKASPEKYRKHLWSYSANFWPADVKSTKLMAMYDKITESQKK
Sequence of Sialic acid-binding Ig-like lectin 9 (Homo sapiens) (Q9Y336 whole entry): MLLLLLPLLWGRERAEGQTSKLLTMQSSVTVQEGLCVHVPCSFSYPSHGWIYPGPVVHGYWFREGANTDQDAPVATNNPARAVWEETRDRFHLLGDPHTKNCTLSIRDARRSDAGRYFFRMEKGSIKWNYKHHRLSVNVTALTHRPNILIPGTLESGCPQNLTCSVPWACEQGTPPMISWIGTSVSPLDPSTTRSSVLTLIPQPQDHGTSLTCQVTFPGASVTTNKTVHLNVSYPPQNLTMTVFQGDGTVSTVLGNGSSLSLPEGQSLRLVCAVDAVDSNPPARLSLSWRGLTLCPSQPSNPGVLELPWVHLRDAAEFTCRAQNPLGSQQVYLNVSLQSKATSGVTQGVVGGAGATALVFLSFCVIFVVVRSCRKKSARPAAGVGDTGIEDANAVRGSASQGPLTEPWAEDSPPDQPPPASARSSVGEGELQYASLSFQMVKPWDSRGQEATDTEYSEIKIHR
Sequence of Protein translocase subunit SecA (Escherichia coli (strain K12)) (P10408 whole entry): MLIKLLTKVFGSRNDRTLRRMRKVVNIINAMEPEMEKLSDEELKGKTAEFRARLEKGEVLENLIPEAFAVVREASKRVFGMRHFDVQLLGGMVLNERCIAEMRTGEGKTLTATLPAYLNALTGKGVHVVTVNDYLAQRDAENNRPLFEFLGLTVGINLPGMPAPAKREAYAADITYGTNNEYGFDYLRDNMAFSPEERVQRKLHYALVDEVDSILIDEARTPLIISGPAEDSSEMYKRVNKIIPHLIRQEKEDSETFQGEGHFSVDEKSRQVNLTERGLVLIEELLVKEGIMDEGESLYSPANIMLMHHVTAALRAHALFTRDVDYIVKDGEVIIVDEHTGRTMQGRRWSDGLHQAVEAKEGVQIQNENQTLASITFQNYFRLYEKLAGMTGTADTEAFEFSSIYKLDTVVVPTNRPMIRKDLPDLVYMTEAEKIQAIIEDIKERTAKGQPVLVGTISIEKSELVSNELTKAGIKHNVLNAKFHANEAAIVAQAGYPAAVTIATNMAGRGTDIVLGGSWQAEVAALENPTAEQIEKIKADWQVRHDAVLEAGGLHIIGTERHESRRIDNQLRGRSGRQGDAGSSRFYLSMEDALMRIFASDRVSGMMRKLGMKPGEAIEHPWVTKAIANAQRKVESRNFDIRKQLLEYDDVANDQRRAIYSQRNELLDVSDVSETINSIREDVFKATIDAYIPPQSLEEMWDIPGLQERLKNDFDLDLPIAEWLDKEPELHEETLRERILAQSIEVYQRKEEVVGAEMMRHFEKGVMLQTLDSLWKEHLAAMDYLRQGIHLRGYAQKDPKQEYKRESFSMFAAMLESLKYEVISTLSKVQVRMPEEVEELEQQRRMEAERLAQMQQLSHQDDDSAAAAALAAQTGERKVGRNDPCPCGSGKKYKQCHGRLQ

Turning to `Cn1cnnc1C1CCN(c2cncc(-n3cccn3)n2)CC1`, the PXC50 in [1] (MAX_EFFECT 4.275534442) and in experiment [1] (MAX_EFFECT 11.79577465) was less than 4 in each case. The Percent Effect in experiment [2] is -2.06%; in experiment [3], 8.11%; in experiment [4], -2.17%; in [5], -0.628%; in the experiment on Trypanosoma cruzi, 0.781%; in [6], 2.92%. Further, the Percent Effect in experiment [7] was 13.8%; in the experiment filed under Homo sapiens, -3.56%; in experiment [8], 5.94%; in experiment [9], 8.54%; in [10] it was -8.65%.
For `COC1CCCC(Nc2nc(Nc3ccc(F)c(F)c3)nc3c2cnn3C)C1` (centres undefined), the PXC50 in experiment [1] (BOTTOM 3.912528548, HILLSLOPE 1.076870083, MAX_EFFECT 68.97196262, TOP 71.78159337) is 5.18; in experiment [1] (BOTTOM 5.265177704, HILLSLOPE 1.728535848, MAX_EFFECT 54.8245614, TOP 53.52484427), 5.16; in experiment [1] (BOTTOM 8.334941311, HILLSLOPE 1.334767366, MAX_EFFECT 54.01869159, TOP 53.22848094), 5.23; in experiment [1] (BOTTOM -8.876719942, HILLSLOPE 0.681128814, MAX_EFFECT 53.21888412, TOP 100.0), 4.53; in experiment [1] (MAX_EFFECT 40.38004751) it was less than 4; in experiment [1] (MAX_EFFECT 46.81933842) it was less than 4.

Source of the values: ChEMBL document CHEMBL3988442, “University of Dundee, Small-Polar-MMV Screening Library” (2021).
